Laboratory results taken from PubChem BioAssay AID430 (Sanford-Burnham Center for Chemical Genomics, 2006).
Among all 63,000 compounds or so, about 1,100 (1.7%) were called active. The entries come from a sample that favours actives as a whole. Measured potencies and affinities stand elsewhere. Unmarked numbers belong to inactive results. Rule as the data show it: active = cytotoxicity above about 50%; inactive = the rest.

Test: HPDE-C7 pancreatic duct cell viability loss – fluorescence, HTS (AID 430);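 also: cells exposed to compound for 48 hours before viability readout; 0% = vehicle and 100% = reference cytotoxic drug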
Details: HPDE-C7 pancreatic duct cells viability, at 10 µM, active compounds read high

Compound	cytotoxicity
Cc1noc(C)c1C(=O)OCC(=O)c1c[nH]c2ccccc12	4.1%
Cn1nc(-c2ccc(Cl)cc2)c2cc(C(=O)NCCCN3CCCC3)sc21	69.7% (active)
COc1ccc(C(C)=O)c2c(O)cccc12	9.1%
COCCCN1C(=O)c2[nH]nc(-c3ccccc3O)c2C1c1ccc(Cl)cc1 (configuration not stated)	67.3% (active)
CC(=O)Nc1cccc(NC(=O)c2ccco2)c1	-14.2%
CC(=O)Nc1ccc(S(=O)(=O)c2ccc(N)cc2)cc1	-11%
O=C1NC(NS(=O)(=O)c2ccccc2)(C(F)(F)F)C(=O)N1Cc1cccnc1 (configuration not stated)	-8.4%
Nc1c(S(=O)(=O)c2cccs2)c2nc3ccccc3nc2n1/N=C/c1cccc(O)c1	64.6% (active)
COc1cc(Br)cc(CN2CCN(C=O)CC2)c1O	-1.6%
CCCCCn1c(CN2CCN(Cc3ccccc3)CC2)nc2c1c(=O)[nH]c(=O)n2C	0%
CCOC(=O)N1CCN(Cc2nc3c(c(=O)[nH]c(=O)n3C)n2Cc2cc(C)ccc2C)CC1	-12.2%
CCOC(=O)c1sc(NC(=O)c2ccco2)nc1-c1ccccc1	-8.2%
CCOC(=O)c1ccc(NC(=O)Cn2nnc3ccccc32)cc1	3.7%
CCCN1CN(Cc2ccco2)c2nc3ccccc3n2C1	-15.1%
Cn1c(NCC(O)c2ccccc2)nc2c1c(=O)n(Cc1ccc(Cl)c(Cl)c1)c(=O)n2C (configuration not stated)	69% (active)
CCSc1nnc(NC(=O)CSc2nnc(Cc3cccn3C)n2-c2ccc(F)cc2)s1	65.6% (active)
Cc1ccc(SCCC(=O)NCC2CCCO2)cc1 (configuration not stated)	-5.9%
N#CCCN(Cc1cccnc1)C(=O)c1ccc(S(=O)(=O)N2CCOCC2)cc1	-11%
CC(C)(C)c1ccc(C(=O)CCCSC2=C(C#N)C(c3ccco3)C3=C(CCCC3=O)N2)cc1 (configuration not stated)	38.2%
COc1cc(OC)cc(-n2c3nc4ccccc4nc3c3c(=O)n(CC4CCCO4)cnc32)c1 (configuration not stated)	-11.1%
O=C(O)C1C2CCC(O2)C1C(=O)NCCC1=CCCCC1 (configuration not stated)	21.4%
COc1ccc(-n2c(Cc3cccn3C)nnc2SCC(=O)NCC2CCCO2)cc1 (configuration not stated)	-8.1%
CCOC(=O)CC(=O)CSc1[nH]c(=O)cc(C)c1C#N	-1.4%
Cc1ccccc1-c1noc(-c2cccs2)n1	-7.3%
CCOCCN1CCN(c2c(C)c(C)nc3cc(-c4cc(OC)cc(OC)c4)nn23)CC1	21.4%

Compound	cytotoxicity
Cc1cccc(Nc2ccccc2)c1	-12.8%
CN1CCN(c2nc(Nc3cccc(C(F)(F)F)c3)nc(N3CCOCC3)n2)CC1	65.4% (active)
CCCCc1ccc(NC(=O)CSC2=C(C#N)C(c3ccco3)C3=C(CCCC3=O)N2)cc1 (configuration not stated)	72.2% (active)
O=C(CSc1nnnn1Cc1ccccc1)N1CCN(c2ccccc2)CC1	7.7%
COc1ccc(C(c2sc3nc(C)nn3c2O)N2CCC(O)CC2)cc1OC (configuration not stated)	-15.1%
COc1ccccc1S(=O)(=O)Cc1ccc(C(=O)NC(C)c2ccc3c(c2)OCCO3)o1 (configuration not stated)	-4.2%
CCOC(=O)N1CCN(c2cc(NCCC(=O)O)c3c4c(onc24)-c2ccccc2C3=O)CC1	58.8% (active)
Cc1cc(C)c2c(CN3CCN(C)CC3)cc(=O)oc2c1	-8.5%
Nc1c(C(=O)NCC2CCCO2)c2nc3ccccc3nc2n1-c1ccccc1 (configuration not stated)	11.1%
O=C(NCCn1cccc1)c1cccc2ccccc12	1.3%
Nc1c(S(=O)(=O)c2ccccc2)c2nc3ccccc3nc2n1/N=C/c1ccco1	69% (active)
CCOc1ccc(S(=O)(=O)Nc2cc(Cl)ccc2O)cc1	67.2% (active)
Cc1ccc(-c2nnn(CCC(=O)N3CCCCC3C)n2)cc1 (configuration not stated)	-5.2%
CCc1nnc(NC(=O)c2ccc(S(=O)(=O)N3CCCCC3C)cc2)s1 (configuration not stated)	-15%
Cc1ccc(Cl)cc1NC(=O)Cn1cccc1	-2.6%
CCOC(=O)c1ccc(Oc2nc(SC)nc(N(C)C)n2)cc1	-23.6%
COc1ccc(C(O)CNc2ccc(C)cc2)cc1 (configuration not stated)	-2.1%
C=C(C)COc1ccc(-c2[nH]ncc2-c2ccc(OC)c(OC)c2)c(O)c1	13.3%
CCn1c(SCC(=O)N(C(C)C)C(C)C)nnc1-c1cc2ccccc2cc1O	-2.4%
O=C(NCc1ccc2c(c1)OCO2)c1ccc(-c2ccc(Cl)cc2)o1	53.5% (active)
O=C(c1ccco1)N1CCN(S(=O)(=O)c2cccs2)CC1	-11.8%
CC(Sc1ccccc1)C(=O)Nc1ccc(S(=O)(=O)N2CCOCC2)cc1 (configuration not stated)	-9.5%
C=CCN1C(=O)C(CC(=O)O)SC1=Nc1c(C)n(C)n(-c2ccccc2)c1=O (configuration not stated)	-3.1%
CCOC(=O)Cn1nnc(-c2ccc(OCC(C)C)cc2)n1	-9.5%
COc1cc(C2CC(=O)c3c([nH]c(C(=O)OCCOC(C)C)c3C)C2)cc(OC)c1OC (configuration not stated)	2.4%

Compound	cytotoxicity
O=C(CSc1nnc(-c2ccccc2)o1)n1c2c(c3ccccc31)CCCC2	53.3% (active)
Cc1ccccc1N(C)S(=O)(=O)c1ccc2[nH]cc(C(=O)NCC3CCCO3)c(=O)c2c1 (configuration not stated)	-13.7%
COc1cccc(C(=O)Nc2nnc(-c3cccs3)o2)c1	22%
CCCOCCOC(=O)C1=C(C)NC(=O)NC1c1cc(Cl)c(O)c(OC)c1 (configuration not stated)	-9.1%
CCOCCCNC(=O)N[C@@H](Cc1ccccc1)C(=O)OC	0.6%
CC1(C)N=C(C(=O)c2ccccc2)N(O)C1(C)O (configuration not stated)	-11.9%
CCc1nccn1S(=O)(=O)c1ccc(C)c(C)c1	2.1%
Cc1nn(-c2ccc(F)cc2F)c2c1-c1nc(N3CCCC3)ncc1CC2	3.8%
CCOc1ccc(C2=Nn3c(nnc3-c3ccc(OC)cc3)SC2)cc1	45.9%
COc1ccc(Br)cc1C(=O)Nc1cccc(NC(=O)c2ccco2)c1	42.6%
CCCn1c(CN(Cc2ccccc2)Cc2ccccc2)nc2c1c(=O)n(C)c(=O)n2C	-14.9%
Cn1c(=O)c2cc(S(=O)(=O)NCCC(=O)N3CC=C(c4ccccc4)CC3)ccc2n(C)c1=O	-11.2%
O=C(CN1CCCC(O)C1)N1c2ccccc2Sc2ccc(C(F)(F)F)cc21 (configuration not stated)	24%
Cc1ccc(C)c(N2CCN(C(=O)C3CCN(c4nc(C)cc(C)n4)CC3)CC2)c1	11.3%
O=C(CC(SCCO)c1ccc2c(c1)OCO2)c1cccs1 (configuration not stated)	54.5% (active)
N#CC1=C(N)NC(SCC(=O)Nc2ccccc2)=C(C#N)C12CCCC2	1.6%
COc1ccc(CNc2oc(COc3ccccc3)nc2C#N)cc1	0.5%
O=C(CSC1=NCCS1)Nc1ccccc1F	-3.4%
CCn1c(COc2cccc(C)c2)nnc1SCC(=O)N1CCCC1	-3.1%
Cc1cc(Cl)c(S(=O)(=O)NCc2ccncc2)cc1OCC(N)=O	5.1%
Cc1c(C(=O)O)c2cc(O)ccc2n1-c1ccccc1	4.3%
O=C(NCC1CCCO1)C1CCC(CNS(=O)(=O)c2ccccc2)CC1 (configuration not stated)	13.6%
O=C(NCc1ccco1)c1ccc(S(=O)(=O)N2CCCc3ccccc32)cc1	-2.8%
COC(=O)/C=C/S(=O)(=O)c1ccc(NC(C)=O)cc1	102% (active)
O=C(Nc1cccc(C(F)(F)F)c1)C1CCCN(S(=O)(=O)c2cnc[nH]2)C1 (configuration not stated)	-7.5%

Compound	cytotoxicity
COc1ccc(C(=O)c2coc3ccc(O)c(CN4CCCCC4)c23)cc1	14.9%
O=C(c1cccs1)N1CCN(S(=O)(=O)N2CCOCC2)CC1	-21.3%
CCOC(=O)N1CCN(C(=O)CCn2c(=S)[nH]c3cc(OCC)c(OCC)cc3c2=O)CC1	1.3%
Cc1ccccc1NC(=O)c1nc[nH]c1C(=O)NCc1ccccc1	-22.2%
CCC(C(=O)NC1CCCC1)N(C(=O)Cn1nnc(-c2ccc(OC)c(OC)c2)n1)C1CCCCC1 (configuration not stated)	-12.1%
Cc1ccc(S(=O)(=O)Cc2ccc(C(=O)N3CCN(c4cc(C)ccc4C)CC3)o2)cc1	17.5%
CN(Cc1nnc(SCC(=O)NCCc2ccccc2)n1C)S(=O)(=O)c1ccccc1	-11.2%
CC(=O)c1c(C)[nH]c(C(=O)N2CCc3ccccc32)c1C	1.3%
O=P(c1ccccc1)(c1ccccc1)C(c1ccco1)N1CCOCC1 (configuration not stated)	-5.8%
COC(=O)c1ccc2c(=O)n(CCCN3CCOCC3)c(=S)[nH]c2c1	2.7%
Oc1ccc(-c2[nH]ncc2-c2ccc(Cl)cc2)c(O)c1	33.3%
CCOC(=O)C1=C(N)N(c2ccccc2Oc2ccccc2)C(=O)C1	3.7%
Cc1cc(=O)[nH]c(SC/C=C/c2ccccc2)n1	-13.4%
N#Cc1c(-c2ccccc2)cc(C2CC2)nc1N	-2.8%
CCC(C)NC(=O)NC1C(NC(=O)NC(C)CC)N(C)C(=O)N1C (configuration not stated)	-7.6%
CCCSc1nc2c(cnn2-c2ccccc2)c(=O)[nH]1	-0.6%
Cc1cc2c(cc1C)NC(CC(=O)NCc1ccccc1)C(=O)N2 (configuration not stated)	1.1%
Cc1nc2c3c4c(sc3n3c(SCC(=O)NCc5ccco5)nnc3n2n1)COC(C)(C)C4	-6.3%
COc1cccc(CNC(=O)C2CCN(S(=O)(=O)N3CCCC3)CC2)c1	-7.2%
O=C(Nc1ccc(F)cc1)C1CCCN(S(=O)(=O)c2cccc3cccnc23)C1 (configuration not stated)	-10.4%
Cn1c(NCCCO)nc2c(c1=O)C1(CCCCC1)Cc1ccccc1-2	53.9% (active)
CS(=O)(=O)N(CC(=O)NCCSCc1cccc(Cl)c1)c1ccc2c(c1)OCO2	0.9%
